We go through six compounds from PubChem BioAssay (Tox21).

Assay [1] is described as follows: qHTS assay for small molecules that induce genotoxicity in human embryonic kidney cells expressing luciferase-tagged ATAD5 (AID 651632). Further: nearly all actives have a fitted effect of over 15% in size. The procedure, abridged: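 A rise in luciferase signal from ATAD5-tagged HEK293T cells marks genetic stress. Cells were exposed to compounds for 16 hr at 37C, 5% CO2, then luciferase was quantified after a 30 min room-temperature incubation with Amplite.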
For orientation: Quantitative high-throughput screening tests each substance at several concentrations.

A short description of assay [2]: qHTS assay for small molecule agonists of the p53 signaling pathway - cell viability (AID 651633; calls by dose curve; further: nearly all actives have a fitted effect of over 30% in size; further: potency means the concentration at half of the fitted maximal effect). The procedure, abridged: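 p53RE-bla cells were treated with compound for 16 hours at 37 C. Cytotoxicity was then measured as CellTiter-Glo luminescence after 30 min at room temperature.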
Assay [3] in a line: qHTS assay for small molecules that induce genotoxicity in human embryonic kidney cells expressing luciferase-tagged ATAD5 - cell viability (AID 651634; calls by dose curve; further: nearly all actives have a fitted effect of over 25% in size; further: potency means the concentration at half of the fitted maximal effect). The gist of the method:
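Cytotoxicity counter-readout: after 15.5 hr compound treatment at 37C, live-cell protease activity in ATAD5-luciferase HEK293T cells measured by CellTiter-Fluor fluorescence, 30 min development at 37C.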

Assay [4] can be described thus: qHTS assay to test for compound auto fluorescence at 590 nm (red) in HepG2 cells (AID 720674). The procedure, abridged:
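HepG2 cells, 2,000 per well in MEM with 10% FBS, attached overnight at 37 C, then got 23 nL compound or DMSO. After 1 hr at 37 C, 5% CO2, red fluorescence was read at 540/590 nm against Rose Bengal sodium as reference.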

The nature of assay [5]: qHTS assay to test for compound auto fluorescence at 460 nm (blue) in HEK293 cells (AID 720678). The gist of the method: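 Intrinsic compound fluorescence is recorded in live HEK293 cultures after overnight incubation at 37C, 5% CO2, using excitation 405 nm and emission 460 nm. Values are referenced to triamterene.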
Assay [6] in a line: qHTS assay to test for compound auto fluorescence at 590 nm (red) in HEK293 cells (AID 720679). The gist of the method:
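Red autofluorescence, HEK293 cells: 2,000 cells/well; attach 4-5 hr 37C; add 23 nL cpd or DMSO; incubate o/n 37C 5% CO2; read Ex540/Em590; Rose Bengal sodium reference.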

Assay [7] is described as follows: qHTS assay to test for compound auto fluorescence at 535 nm (green) in HEK293 cells (AID 720680).
The nature of assay [8]: qHTS assay to test for compound auto fluorescence at 460 nm (blue) in HEK293 cell free culture (AID 720681). The gist of the method:
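Compounds were added to cell-free DMEM with 10% FBS and fluorescence read directly. The blue channel used 405 nm excitation and 460 nm emission, with triamterene as the reference fluorophore.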

Assay [9] can be described thus: qHTS assay to test for compound auto fluorescence at 535 nm (green) in HEK293 cell free culture (AID 720682). The gist of the method: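 DMEM + 10% FBS, cell-free; cpd or DMSO pinned in; Ex485/Em535 read; output as fluorescein-equivalent signal.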
A short description of assay [10]: qHTS assay to test for compound auto fluorescence at 590 nm (red) in HEK293 cell free culture (AID 720683). The gist of the method:
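Cell-free wells of DMEM with 10% FBS received compound, and intrinsic fluorescence was read at excitation/emission 540/590 nm. Values expressed as equivalence to Rose Bengal sodium.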

A short description of assay [11]: qHTS assay to test for compound auto fluorescence at 590 nm (red) in HepG2 cell free culture (AID 720684). The procedure, abridged:
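Rose Bengal sodium served as the reference for red signal. Test compounds were dispensed into serum-containing MEM (10% FBS) without cells, and plates were read at 540/590 nm.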

Assay [12] is described as follows: qHTS assay to test for compound auto fluorescence at 460 nm (blue) in HepG2 cell free culture (AID 720685). The gist of the method:
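Cell-free plates of MEM plus 10% FBS received 23 nL compound or DMSO vehicle; blue-channel (405/460 nm) intensity scored against triamterene as reference fluorophore.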

Assay [13] in a line: qHTS assay to test for compound auto fluorescence at 535 nm (green) in HepG2 cell free culture (AID 720686).
A short description of assay [14]: qHTS assay to test for compound auto fluorescence at 460 nm (blue) in HepG2 cells (AID 720687). The gist of the method: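 HepG2 cells in MEM with 10% FBS, attached overnight at 37 C, were exposed to compound or DMSO for 1 hr at 37 C, 5% CO2. Blue fluorescence was read at 405/460 nm, with triamterene as reference fluorophore.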
Assay [15] concerns the target Glucocorticoid receptor (Homo sapiens) (UniProt P04150). The experiment in a line: qHTS assay to identify small molecule agonists of the glucocorticoid receptor (GR) signaling pathway (AID 720691; active means well fitted activation curve with a large enough effect in the signal ratio in the repeat runs, not every such curve was filed as active; the % refers to the signal ratio). As to conditions: GR-bla HeLa, beta-lactamase reporter ratio, 18 h; activation: at 62.4 µM (top of the series). The gist of the method: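 Agonist-mode qHTS in HeLa cells stably expressing a glucocorticoid-response-element beta-lactamase reporter. Fluorescence intensity read with FRET substrate (2 h, room temperature) after 18 h compound treatment at 37 C.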

The nature of assay [16]: qHTS assay for small molecule disruptors of the mitochondrial membrane potential - cell viability (AID 720634; calls by dose curve; further: nearly all actives have a fitted effect of over 20% in size; further: potency means the concentration at half of the fitted maximal effect). The gist of the method: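 Cytotoxicity was quantified from ATP content by CellTiter-Glo luminescence in the same wells as the MMP dye read-out. HepG2 (2,000 cells/well) were plated overnight and exposed to compounds for 1 hr at 37 C.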
A short description of assay [17]: qHTS assay for small molecule disruptors of the mitochondrial membrane potential (AID 720635). Further: potency means the concentration at half of the fitted maximal effect. The procedure, abridged: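 HepG2 cells exposed to compound 1 hr at 37C, then Mito-MPS dye 30 min. Ratio read of aggregate (540/590 nm) versus monomer (490/535 nm) fluorescence.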
In assay [18] the target is Glucocorticoid receptor (Homo sapiens) (UniProt P04150). The assay can be described thus: qHTS assay to identify small molecule antagonists of the glucocorticoid receptor (GR) signaling pathway (AID 720692; active means well fitted inhibition curve with a large enough effect in the signal ratio in the repeat runs, not every such curve was filed as active; the % refers to the signal ratio; further: potency means the concentration at half of the fitted maximal effect). The gist of the method: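 Inhibition of dexamethasone-driven (5 nM final) beta-lactamase expression was measured in GRE-reporter HeLa cells over 18 h at 37C. Fluorescence was read after 2 h with the B/G FRET substrate at room temperature.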
Chain of Glucocorticoid receptor (Homo sapiens) (P04150 whole entry, looked up): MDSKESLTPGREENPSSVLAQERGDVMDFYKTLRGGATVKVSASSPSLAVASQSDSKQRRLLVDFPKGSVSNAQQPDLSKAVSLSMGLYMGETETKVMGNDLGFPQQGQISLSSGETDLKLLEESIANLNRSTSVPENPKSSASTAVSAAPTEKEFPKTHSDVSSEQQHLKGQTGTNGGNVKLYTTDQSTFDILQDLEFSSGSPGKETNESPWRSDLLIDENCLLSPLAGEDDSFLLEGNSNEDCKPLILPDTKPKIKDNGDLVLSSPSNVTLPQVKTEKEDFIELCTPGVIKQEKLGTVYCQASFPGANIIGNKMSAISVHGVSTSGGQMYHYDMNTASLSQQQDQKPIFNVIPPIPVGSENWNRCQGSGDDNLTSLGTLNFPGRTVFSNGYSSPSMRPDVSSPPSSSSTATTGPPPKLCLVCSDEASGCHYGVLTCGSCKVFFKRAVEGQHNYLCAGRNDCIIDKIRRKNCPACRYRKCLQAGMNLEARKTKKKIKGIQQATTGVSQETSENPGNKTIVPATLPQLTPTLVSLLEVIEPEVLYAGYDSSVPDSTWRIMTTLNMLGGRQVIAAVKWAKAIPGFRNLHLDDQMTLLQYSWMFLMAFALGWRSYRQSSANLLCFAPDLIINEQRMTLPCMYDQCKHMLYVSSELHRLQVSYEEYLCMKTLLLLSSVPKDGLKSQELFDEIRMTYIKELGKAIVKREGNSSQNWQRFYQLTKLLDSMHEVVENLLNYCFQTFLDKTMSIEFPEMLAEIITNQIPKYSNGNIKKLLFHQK

The nature of assay [19]: qHTS assay to test for compound auto fluorescence at 535 nm (green) in HepG2 cells (AID 720675).

Values without a mark were called inactive. Inconclusive results are not listed. The source made the active and inactive calls. Unless noted, the call rests on the fitted dose curve; in most records, active means well fitted curve in the direction sought with a large enough effect in the repeat runs; inconclusive means weak or mixed curves; inactive means no such curve, though single readings can be large; an effect the other way counts as inactive or inconclusive.

On to `CCCCN(CCCC)C(=O)N(CCCC)CCCC`, for which the Potency result in [1], in [2], in [3], in assay [4], in assay [5] and in [6] was “inactive” each time. For the same compound, the Potency result in assay [8], in assay [10], in assay [11], in assay [12], in assay [13] and in assay [14] was “inactive” each time. Also, in assay [15], the Potency result is “inactive”. Besides, the compound was called inactive in assay [7] and in [9].

Take `C[C@H]1[C@H]2CC[C@H]3[C@@H]4CC=C5C[C@@H](N(C)C)CC[C@]5(C)[C@H]4CC[C@]23CN1C`: the Potency result in [1], in assay [2], in assay [3], in assay [16], in [17] and in assay [4] was “inactive” throughout. Further, the Potency entry in [5], in assay [6], in [8], in assay [10], in [12] and in assay [13] was “inactive” in each case. The Potency result in [14], in assay [15] and in assay [18] was “inactive” each time. The call in assay [7] and in assay [9] was inactive.

As for `CCCCN(CCCC)c1ccc(C(=O)c2ccccc2C(=O)O)c(O)c1`, the Potency result in [1], in [3], in assay [16], in [4], in [19] and in [5] was “inactive” throughout. Further, the Potency result in assay [6], in assay [8], in assay [10], in assay [11], in assay [12] and in [13] was “inactive” each time. Besides, in assay [14], the Potency entry is “inactive”. The Potency in assay [2] was 17.4 µM (active). Besides, the compound was called inactive in assay [7] and in assay [9].

In the case of `Cc1cc(CCN2CCN(c3nsc4ccccc34)CC2)cc2c1NC(=O)CC2(C)C`, the Potency result in assay [1], in assay [4], in [19], in [5], in assay [6] and in [8] was “inactive” throughout. In addition, the Potency result in assay [10], in [11], in assay [12], in assay [13], in [14] and in [15] was “inactive” each time. Moreover, the Potency in assay [2] is 43.3 µM (active); in [3], 61.1 µM (active); in assay [16], 54.5 µM (active). Further, the result in assay [7] and in assay [9] was inactive.

As for `CCc1oc2ccccc2c1C(=O)c1cc(Br)c(O)c(Br)c1`, the Potency result in assay [1], in assay [3], in assay [4], in assay [19], in [5] and in [8] was “inactive” throughout. The Potency entry in assay [10], in [12], in [14] and in assay [15] was “inactive” each time. Also, the Potency in assay [2] was 26.6 µM (active); in assay [17] it was 5.96 µM (active); in assay [18], 15.1 µM (active). Further, the outcome in assay [7] and in assay [9] was inactive.

Take `CC(C)(C)CC(C)(C)c1ccc(O)c(Cc2ccc(Cl)cc2Cl)c1`: the Potency result in [1], in assay [4], in assay [19], in assay [5], in [6] and in assay [8] was “inactive” each time. The Potency entry in assay [10], in assay [11], in assay [12], in assay [13] and in assay [14] was “inactive” throughout. For the same compound, the Potency in assay [2] was 13.3 µM (active); in [3], 23.7 µM (active); in assay [17], 1.68 µM (active). The compound was called inactive in assay [7].
